Measurements as given in PubChem BioAssay (Tox21).
Inconclusive results are not listed. Activity calls are given as the source filed them. Unless noted, calls come from the whole dose curve.

How the values were obtained:
[1] = qHTS assay to identify small molecule antagonists of the vitamin D receptor (VDR) signaling pathway - cell viability counter screen (AID 743225; active = well fitted curve in the direction sought with a large enough effect in the repeat runs; an effect the other way counts as inactive or inconclusive; note: % is set by controls: 0 for no effect and ±100 for the full control effect; nearly all actives have a fitted effect of over 50% in size)
Summary of the method: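 Cytotoxicity counter screen read by CellTiter-Glo luminescence (30 min, room temperature) in the same wells as the VDR-bla antagonist readout. HEK 293T VDR-UAS-bla cells had 16 h at 37C with compound and 3 nM (final) 1-alpha,25-dihydroxyvitamin D3, then 2 h with FRET substrate.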

[2] = qHTS assay to identify small molecule agonists of the NFkB signaling pathway (AID 1159509; active = well fitted curve in the direction sought with a large enough effect in the signal ratio in the repeat runs, not every such curve was filed as active; the % refers to the signal ratio; note: series mostly up to about 61 µM; % is set by controls: 0 for no effect and ±100 for the full control effect)
Summary of the method: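 NFkB-bla ME-180 cells with a beta-lactamase reporter under an NF-kB response element were plated overnight, treated with compounds in DMSO for 5 hr at 37 C, then loaded with FRET substrate for 1.5 hr at room temperature.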

[3] = qHTS assay to identify small molecule agonists of the NFkB signaling pathway - cell viability counter screen (AID 1159515); note: series mostly up to about 61 µM; % is set by controls: 0 for no effect and ±100 for the full control effect; nearly all actives have a fitted effect of over 55% in size
Summary of the method: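 NFkB-bla ME-180 cells, 2,000/well, were plated overnight at 37 C, 5% CO2, then exposed to compounds in DMSO for 5 hr. After the bla FRET read, CellTiter-Glo was added to the same wells; luminescence was read after 30 min at room temperature.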

[4] = qHTS assay to identify small molecule agonists of the endoplasmic reticulum stress response signaling pathway (AID 1159516; active = well fitted activation curve with a large enough effect in the signal ratio in the repeat runs, not every such curve was filed as active; the % refers to the signal ratio; note: % is set by controls: 0 for no effect and ±100 for the full control effect)
Summary of the method: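 CellSensor ESRE-bla HeLa cells, carrying a beta-lactamase reporter driven by the ER stress response element, were plated overnight and exposed to compounds for 5 hr at 37 C. Reporter activity was read as FRET substrate fluorescence after 2 hr at room temperature.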

[5] = qHTS assay to identify small molecule agonists of the endoplasmic reticulum stress response signaling pathway - cell viability counter screen (AID 1159517); note: series mostly up to about 61 µM; % is set by controls: 0 for no effect and ±100 for the full control effect; nearly all actives have a fitted effect of over 50% in size
Summary of the method: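 Luminescence readout: CellTiter-Glo, 30 min RT, same wells as the ESRE-bla reporter read. HeLa ESRE-bla, 1,500 cells/well, o/n 37 C; cpd 5 hr 37 C/5% CO2.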

[6] = qHTS assay to identify small molecule antagonists of the retinoid-related orphan receptor gamma (ROR-gamma) signaling pathway - cell viability counter screen (AID 1159520; active = well fitted curve in the direction sought with a large enough effect in the repeat runs; an effect the other way counts as inactive or inconclusive; note: % is set by controls: 0 for no effect and ±100 for the full control effect; nearly all actives have a fitted effect of over 50% in size)
Summary of the method: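 Tet-on ROR gamma CHO cells (1,000/well) were plated 4 hr, given compounds in DMSO for 2 hr at 37 C, then induced with 1 uM final doxycycline for 16 hr. Viability was read as ATP by CellTiter-Glo luminescence after 30 min.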

[7] = qHTS assay to identify small molecule agonists of the AP-1 signaling pathway - cell viability counter screen (AID 1159525); note: nearly all actives have a fitted effect of over 55% in size
Summary of the method: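 ME-180 AP-1-bla, 2500 cells/well, Opti-MEM + 0.5% dialyzed FBS; overnight 37 °C; cpd 15-pt titration, 5 h 37 °C; CellTiter-Glo 30 min RT; luminescence read; normalised to TOAB and DMSO controls.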

[8] = qHTS assay to identify small molecule agonists of the AP-1 signaling pathway (AID 1159526); note: % is set by controls: 0 for no effect and ±100 for the full control effect
[9] = qHTS assay to identify small molecule agonists of the vitamin D receptor (VDR) signaling pathway - cell viability counter screen (AID 743224; active = well fitted curve in the direction sought with a large enough effect in the repeat runs; an effect the other way counts as inactive or inconclusive; note: series mostly up to about 63 µM; % is set by controls: 0 for no effect and ±100 for the full control effect; nearly all actives have a fitted effect of over 50% in size)
Summary of the method: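 VDR-bla cells were preincubated 4 h at 37C/5% CO2, then exposed to compounds for 16 h. After the 2 h room-temperature bla FRET read, CellTiter-Glo was added to the same wells and luminescence read after 30 min.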

[10] = target: Nuclear receptor ROR-gamma (Homo sapiens) (UniProt P51449); assay: qHTS assay to identify small molecule antagonists of the retinoid-related orphan receptor gamma (ROR-gamma) signaling pathway (AID 1159521; active = well fitted curve in the direction sought with a large enough effect in the repeat runs; an effect the other way counts as inactive or inconclusive)
Summary of the method: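 Antagonist read-out: drop in luminescence (ONE-Glo) from an RORE-LUC reporter in CHO cells with doxycycline-inducible ROR-gamma; 2 hr compound pretreatment, 1 uM doxycycline, 16 hr incubation at 37 C.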

Cc1cc(C)c(C)cc1C
inactive: outcome [1] | outcome [2] | outcome [3] | outcome [4] | outcome [5] | Potency [6] | Potency [7] | outcome [8]

CCC(O)OC(O)CC (stereo not drawn)
inactive: Potency [9] | outcome [1] | outcome [3] | outcome [4] | outcome [5] | Potency [6] | Potency [7] | outcome [8]

COc1ccc(NC(C)=O)cc1N
inactive: Potency [9] | outcome [1] | outcome [3] | outcome [5] | Potency [6] | Potency [7] | outcome [8]

O=C(O)c1ccc2c(c1)C(=O)OC2=O
inactive: Potency [9] | outcome [1] | outcome [3] | outcome [5] | Potency [6] | Potency [7] | outcome [8]

O=C(O)CCCC[C@@H]1SC[C@@H]2NC(=O)N[C@@H]21
inactive: outcome [1] | outcome [3] | outcome [4] | outcome [5] | Potency [6] | Potency [7] | outcome [8]

C[C@H]1C[C@@H]2[C@H]([C@@H](O)C[C@@]3(C)[C@H]2CC[C@]3(O)C(=O)CO)[C@@]2(C)C=CC(=O)C=C12
inactive: outcome [1] | outcome [3] | outcome [5] | Potency [6] | Potency [10] | Potency [7] | outcome [8]

O=C1CCC(N2C(=O)c3ccccc3C2=O)C(=O)N1 (stereo not drawn)
inactive: outcome [1] | outcome [3] | outcome [4] | outcome [5] | Potency [6] | Potency [7] | outcome [8]

NNc1nncc2ccccc12
inactive: Potency [9] | outcome [1] | outcome [3] | outcome [4] | outcome [5] | Potency [6] | Potency [7] | activation [8] -4.28% [at 15.8 µM]

Cc1ccc(S(N)(=O)=O)cc1
inactive: Potency [9] | outcome [1] | outcome [3] | outcome [4] | outcome [5] | Potency [6] | Potency [7] | outcome [8]

O=C(O)CCCCCCCCCCC(=O)O
inactive: outcome [1] | outcome [3] | outcome [4] | outcome [5] | Potency [6] | Potency [10] | Potency [7] | outcome [8]

CC(C)c1ccc(S(=O)(=O)O)cc1
inactive: Potency [9] | outcome [1] | outcome [3] | outcome [5] | Potency [6] | Potency [10] | Potency [7] | outcome [8]

CCCCCCCCCCCCOCCO
inactive: outcome [1] | outcome [3] | outcome [4] | outcome [5] | Potency [6] | Potency [7] | outcome [8]

CN(C)CCC(c1ccccc1)c1ccccn1 (stereo not drawn)
inactive: Potency [9] | outcome [1] | outcome [3] | outcome [4] | outcome [5] | Potency [6] | Potency [7] | outcome [8]

Oc1cccc2ccccc12
inactive: Potency [9] | outcome [1] | outcome [3] | outcome [5] | Potency [6] | Potency [10] | Potency [7] | outcome [8]

CC(C)(N)CO
inactive: Potency [9] | outcome [1] | outcome [3] | outcome [5] | Potency [6] | Potency [10] | Potency [7] | outcome [8]

CC(=O)Nc1cccc(O)c1
inactive: Potency [9] | outcome [1] | outcome [3] | outcome [5] | Potency [6] | Potency [7] | outcome [8]

CCc1ccc(CCOc2ccc(CC3SC(=O)NC3=O)cc2)nc1 (stereo not drawn)
inactive: Potency [9] | outcome [1] | outcome [3] | outcome [4] | outcome [5] | Potency [6] | Potency [7] | outcome [8]

c1ccc(OCCOc2ccccc2)cc1
inactive: Potency [9] | outcome [1] | outcome [3] | outcome [5] | Potency [6] | Potency [10] | Potency [7] | outcome [8]

CCCCCCCCC/C=C/CC1CC(=O)OC1=O (stereo not drawn)
inactive: Potency [9] | outcome [1] | outcome [3] | outcome [5] | Potency [6] | Potency [7] | outcome [8]

CC(O)COCC(C)O (stereo not drawn)
inactive: Potency [9] | outcome [1] | outcome [3] | outcome [4] | outcome [5] | Potency [6] | Potency [7] | outcome [8]

O=C(O)[C@H](O)[C@@H](O)[C@H](O)[C@H](O)CO
inactive: Potency [9] | outcome [1] | outcome [3] | outcome [5] | Potency [6] | Potency [7] | activation [8] 7.9% [at 2.72 µM]

C/C=C1/CC2C=CC1C2 (stereo not drawn)
inactive: outcome [1] | outcome [3] | outcome [4] | outcome [5] | Potency [6] | Potency [7] | outcome [8]

Nc1ccccc1[N+](=O)[O-]
inactive: Potency [9] | outcome [1] | outcome [3] | outcome [5] | Potency [6] | Potency [10] | Potency [7] | outcome [8]

OCc1cccnc1
inactive: outcome [1] | outcome [3] | outcome [4] | outcome [5] | Potency [6] | Potency [7] | outcome [8]

CC(c1cc2ccccc2s1)N(O)C(N)=O (stereo not drawn)
inactive: Potency [9] | outcome [1] | outcome [3] | outcome [4] | outcome [5] | Potency [6] | Potency [7] | outcome [8]

OC[C@H]1O[C@@](CO)(O[C@H]2O[C@H](CO)[C@@H](O)[C@H](O)[C@H]2O)[C@@H](O)[C@@H]1O
inactive: Potency [9] | outcome [1] | outcome [3] | outcome [4] | outcome [5] | Potency [6] | Potency [7] | outcome [8]

Cc1occc(=O)c1O
inactive: Potency [9] | outcome [1] | outcome [3] | outcome [4] | outcome [5] | Potency [6] | Potency [7] | outcome [8]

CC(=O)CC(=O)Nc1ccccc1
inactive: Potency [9] | outcome [1] | outcome [3] | outcome [4] | outcome [5] | Potency [6] | Potency [7] | outcome [8]
